Activity calls are given as the source filed them. Rule for the calls: active = hit-call score of the fitted dose curve at least 0.9, where 1 is the maximum; inactive = score below 0.9.
Molecular target: Heat shock factor protein 1 (Homo sapiens) (UniProt Q00613)
Test: ATG_HSE_CIS: Attagene CIS-FACTORIAL HepG2 Assay for human Heat Shock Transcription Factor 1 (HSE) (AID 2282953)
Details: HepG2 HSE cis-reporter, Attagene RNA transcription; actives raise or lower the signal
Method: ATG_CIS is a cell-based, multiplexed-readout assay that uses HepG2, a human liver cell line, with measurements taken at 24 hours after chemical dosing in a 24-well plate.ATG_HSE_CIS is one of 52 assay component(s) measured or calculated from the ATG_CIS assay. It is designed to make measurements of mRNA induction, a form of inducible reporter, as detected with fluorescence intensity signals by Reverse transcription polymerase chain reaction (RT-PCR) and Capillary electrophoresis technology.Data from the assay component ATG_HSE_CIS was analyzed into 1 assay endpoint. This assay endpoint, ATG_HSE_CIS, was analyzed with bidirectional fitting relative to DMSO as the negative control and baseline of activity. Using a type of inducible reporter, measures of mRNA for gain or loss-of-signal activity can be used to understand the reporter gene at the transcription factor-level as they relate to the gene HSF1. Furthermore, this assay endpoint can be referred to as a primary readout, because this assay has produced multiple assay endpoints where this one serves a reporter gene function. To generalize the intended target to other relatable targets, this assay endpoint is annotated to the dna binding intended target family, where the subfamily is heat shock protein.
Human liver HepG2 cells are transiently transfected with multiple reporter transcription units (MRTUs) in 6-well plates using FuGene 6 reagent (Roche; 3 ml FuGene/1 mg DNA). The MRTU constructs are regulated by a cis-regulating element (promoter). […] A major difference between the CIS and TRANS system is that in CIS activities of endogenous TFs are measured, whereas the TRANS assay evaluates changes in activities of exogenous, chimeric NR-Gal4 proteins. […] At the end of 24 hour incubation, total RNA was isolated using TriZol reagent (Invitrogen). The isolated RNA is then reverse-transcribed using oligo(dT) primer and Mo-MLV reverse transcriptase (Invitrogen) with DNAse I (Ambion) treatment for 30 min. The one-tenth of the produced cDNA was amplified by PCR using Taq DNA polymerase (Invitrogen) and two reporter sequence-specific primers. The PCR products were fluorescently labeled by primer extension with 6-arboxyfluorescein (6-FAM) 5'-labeled reporter sequence-specific primer (2 min at 95 C, 20 s at 68 C and 10 min at 72 C) and these products were digested with 5U of HpaI (New England Biolabs) for 2h at 37 C. The fragments were purified using Qiaquick PCR columns (Qiagen), analyzed on an ABI 3130xL genetic analyzer (Applied Biosystems) with peak positions identified by using a set of X-rhodamine (ROX)-labeled MapMarker1000 molecular weight standards (BioVentures). The raw capillary electrophoresis data was processed using Attagraph software (Attagene).

Sequence of Heat shock factor protein 1 (Homo sapiens) (Q00613 whole entry, looked up): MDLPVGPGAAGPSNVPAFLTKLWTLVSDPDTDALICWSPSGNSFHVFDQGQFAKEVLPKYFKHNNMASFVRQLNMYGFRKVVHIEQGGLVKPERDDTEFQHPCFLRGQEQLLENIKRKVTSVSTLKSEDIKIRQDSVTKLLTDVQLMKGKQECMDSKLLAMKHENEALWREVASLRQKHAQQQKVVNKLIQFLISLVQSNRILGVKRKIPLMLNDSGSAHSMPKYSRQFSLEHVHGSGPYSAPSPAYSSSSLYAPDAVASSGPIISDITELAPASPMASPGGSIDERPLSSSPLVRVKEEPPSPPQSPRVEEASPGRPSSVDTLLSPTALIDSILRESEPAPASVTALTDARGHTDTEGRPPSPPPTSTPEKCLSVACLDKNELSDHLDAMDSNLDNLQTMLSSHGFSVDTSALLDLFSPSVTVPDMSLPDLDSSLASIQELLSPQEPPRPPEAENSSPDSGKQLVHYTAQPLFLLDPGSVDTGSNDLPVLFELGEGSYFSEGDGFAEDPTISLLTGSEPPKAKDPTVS

With `CCOc1ccc(N)c([N+](=O)[O-])c1` as the compound, how does the outcome read?
The outcome was “inactive”.

Which outcome does the source give for `C=C[Si](OC(C)=O)(OC(C)=O)OC(C)=O` here?
Its outcome is “inactive”.

With `O=C1CCCCCN1SSN1CCCCCC1=O` as the compound, how does the AC50 read?
The AC50 was 133 µM (active).

With `O=C(O)C(c1ccc(Cl)cc1)c1ccc(Cl)cc1` as the compound, how does the outcome read?
Its outcome is “inactive”.

How did the AC50 turn out when `CN(C)c1ccc(N=Nc2ccccc2C(=O)O)cc1` was run?
Its AC50 is 56.5 µM (active).

How did the AC50 turn out when `[Cl][Bi]([Cl])([c]1ccccc1)([c]1ccccc1)[c]1ccccc1` was run?
The AC50 was 5.52 µM (active).

`C=C1C2CCC(C2)C1(C)C` (stereo not given) was tested. Which outcome did it give?
The outcome was “inactive”.

`CC1(C)O[C@@H]2C[C@H]3[C@@H]4C[C@H](F)C5=CC(=O)C=C[C@]5(C)[C@@]4(F)[C@@H](O)C[C@]3(C)[C@]2(C(=O)CO)O1` was tested. Which outcome did it give?
Its outcome is “inactive”.

How did the outcome turn out when `S=C(NC1CCCCC1)NC1CCCCC1` was run?
The outcome was “inactive”.

With `CCCCCCCCCCCCCCCC(=O)OCC` as the compound, how does the outcome read?
The outcome was “inactive”.

How did the outcome turn out when `CCCCCCCC(C)=O` was run?
Its outcome is “inactive”.

With `CCOC(=O)CC(C(C)=O)C(C)=O` as the compound, how does the outcome read?
Its outcome is “inactive”.

Which outcome does the source give for `Nc1nc2ccccc2[nH]1` here?
The outcome was “inactive”.

How did the outcome turn out when `CN(C)CCCN(C)C` was run?
The outcome was “inactive”.

Which outcome does the source give for `O=C1C(N(CO)C(=O)NCO)N(CO)C(=O)N1CO` (stereo not given) here?
The outcome was “inactive”.

How did the outcome turn out when `CC=CC(=O)N(CC)c1ccccc1C` was run?
The outcome was “inactive”.

With `CCCCCCC(O)CO` (stereo not given) as the compound, how does the outcome read?
Its outcome is “inactive”.

With `CC1OC1C1CCC2(C)OC2C1` (stereo not given) as the compound, how does the outcome read?
The outcome was “inactive”.

With `CCOC(=O)CC` as the compound, how does the outcome read?
The outcome was “inactive”.

For `Clc1nc2ccccc2s1`, which outcome is on record?
Its outcome is “inactive”.

How did the outcome turn out when `CCO[Si](CCCN=C=O)(OCC)OCC` was run?
Its outcome is “inactive”.

`COc1ccc([C@@H]2CC(=O)c3c(O)cc(O[C@@H]4O[C@H](CO[C@@H]5O[C@@H](C)[C@H](O)[C@@H](O)[C@H]5O)[C@@H](O)[C@H](O)[C@H]4O)cc3O2)cc1OC` was tested. Which outcome did it give?
Its outcome is “inactive”.

With `O=c1n(CCO)c(=O)n(CCO)c(=O)n1CCO` as the compound, how does the outcome read?
The outcome was “inactive”.

With `CCN(CC)c1ccc(C(=O)c2ccccc2C(=O)O)c(O)c1` as the compound, how does the outcome read?
The outcome was “inactive”.

For `O=C1CCCCCCCCCCCCCCCO1`, which AC50 is on record?
The AC50 was 160 µM (active).

With `CC(=O)C=CC1C(C)=CCC(C)C1(C)C` (stereo not given) as the compound, how does the outcome read?
Its outcome is “inactive”.

`O=C(Cl)c1cc(C(=O)Cl)cc(C(=O)Cl)c1` was tested. Which AC50 did it give?
Its AC50 is 100 µM (active).

How did the AC50 turn out when `c1cc(N(CC2CO2)CC2CO2)ccc1OCC1CO1` (stereo not given) was run?
The AC50 was 152 µM (active).

With `NC(=O)c1ccccc1O` as the compound, how does the outcome read?
The outcome was “inactive”.

With `C=C(C)C(=O)OCCO` as the compound, how does the outcome read?
The outcome was “inactive”.

With `Cc1ccc(N/N=c2\c(=O)cc/c(=N/Nc3ccc(S(=O)(=O)O)cc3)c2=O)c(C)c1` as the compound, how does the outcome read?
Its outcome is “inactive”.

`CCCCCCCCO[C@@H]1O[C@H](CO)[C@@H](O)[C@H](O)[C@H]1O` was tested. Which outcome did it give?
The outcome was “inactive”.

With `CCc1nccnc1C` as the compound, how does the outcome read?
The outcome was “inactive”.

`CCCCCCCCCCc1ccccc1` was tested. Which outcome did it give?
Its outcome is “inactive”.

`c1ccc2c(c1)ccc1cc3c(ccc4ccccc43)cc12` was tested. Which outcome did it give?
The outcome was “inactive”.

Which outcome does the source give for `Oc1ccc(Cl)cc1Cc1cc(Cl)ccc1O` here?
The outcome was “inactive”.

For `NC(=O)C1CO1` (stereo not given), which outcome is on record?
The outcome was “inactive”.

With `O=C(Nc1ccccc1)c1ccccc1O` as the compound, how does the outcome read?
The outcome was “inactive”.

For `CC(C)(C)c1ccc(N)cc1`, which outcome is on record?
The outcome was “inactive”.

`C1=Cc2ccccc2C1` was tested. Which outcome did it give?
Its outcome is “inactive”.

From PubChem BioAssay (EPA / NIEHS)
